The values below are quoted from earlier work in PubChem BioAssay AID977611.

Hit rate of the full screen: of about 3,900 compounds, about 3,900 (100%) were called active. No cut-off is given here; in the data, nearly all actives have Kd up to about 4200 µM. The set was probably picked from earlier hits. The list shows a part of the results. Non-standard residues stand in square brackets, D forms with d. Square brackets hold non-standard residues; d marks the D form. Residues, ends and D or L forms follow the SMILES beside them. Peptide text beside a SMILES is read from it. *: point of attachment. Lys(Me3) = C[N+](C)(C)CCCC[C@H](N)C(=O)O; Orn(CH(NH2)2) = NC(N)NCCC[C@H](N)C(=O)O; For = O=C*

The data set is described as follows: PubChem AID 977611. As to conditions: PDB protein-ligand complexes, literature Kd.

Consider `Cc1ccc(-c2cc3c(NC([P+](O)(O)O)[P+](O)(O)O)ncnc3s2)cc1`, for which, where the note is “protein: Farnesyl pyrophosphate synthase, human FPPS, PDB entry 4lpg”, the Kd was 55.6 µM (active).

With `Cc1ccc(-c2cc3c(NC[P+](O)(O)O)ncnc3s2)cc1`, where the note is “protein: Farnesyl pyrophosphate synthase, human FPPS, PDB entry 4lph”, the dissociation constant (Kd) is 9.2 µM (active).

As to `N#Cc1c(Oc2ccc(F)c(NC(=O)Cc3cccc(C(F)(F)F)c3)c2)ccc2nc(NC(=O)C3CC3)sc12`, the Kd (protein: Serine/threonine-protein kinase B-raf, PDB entry 4ksp) was 0.0016 µM (active).

In the case of `O=C(c1ccccc1)N(O)CC[C@@H](c1ccc(Cl)c(Cl)c1)[P+](O)(O)O`, under “protein: 1-DEOXY-D-XYLULOSE 5-PHOSPHATE REDUCTOISOMERASE, PDB entry 3zhx”, the Kd was 0.21 µM (active).

Take `O=C(c1ccccc1Nc1cccc(C(F)(F)F)c1)N(O)CC[C@@H](c1ccc(Cl)c(Cl)c1)[P+](O)(O)O`: the Kd (protein: 1-DEOXY-D-XYLULOSE 5-PHOSPHATE REDUCTOISOMERASE, PDB entry 3zhz) was 0.09 µM (active).

Take `O=C(c1ccccc1Cn1cncn1)N(O)CC[C@@H](c1ccc(Cl)c(Cl)c1)[P+](O)(O)O`: the Kd (protein: 1-DEOXY-D-XYLULOSE 5-PHOSPHATE REDUCTOISOMERASE, PDB entry 3zi0) is 0.04 µM (active).

On to `CC(C)C[C@H](NC(=O)[C@H](Cc1cnc[nH]1)NC(=O)[C@H](CO)NC(=O)[C@H](CO)NC(=O)[C@H](Cc1cnc[nH]1)NC(=O)[C@H](C)NC(=O)[C@@H](N)CCCN=C(N)N)C(=O)N[C@@H](CCCCN(C)C)C(=O)N[C@@H](CO)C(=O)N[C@@H](CCCCN)C(=O)N[C@@H](CCCCN)C(=O)NCC(=O)N[C@@H](CCC(N)=O)C(=O)N[C@@H](CO)C(=O)N[C@H](C(=O)O)[C@@H](C)O`, for which, for the setting “protein: Tumor suppressor p53-binding protein 1, 53BP1 tandem Tudor domains, PDB entry 2mwo”, the Kd was 20 µM (active).

For `CSCC[C@H](NC(=O)[C@H](CC(C)C)NC(=O)[C@H](CCCCN(C)C)NC(=O)[C@H](CCCCN)NC(=O)[C@H](Cc1cnc[nH]1)NC(=O)[C@H](CCCN=C(N)N)NC(=O)[C@H](CO)NC(=O)[C@@H](NC(=O)[C@@H](N)CO)[C@@H](C)O)C(=O)N[C@@H](Cc1ccccc1)C(=O)N[C@@H](CCCCN)C(=O)N[C@H](C(=O)O)[C@@H](C)O`, the dissociation constant Kd (protein: Tumor suppressor p53-binding protein 1, 53BP1 tandem Tudor domains, PDB entry 2mwp) was 0.9 µM (active).

For the molecule `CC(C)C[C@H](NC(=O)[C@H](CC(=O)O)NC(=O)CNC(=O)[C@H](CCCN=C(N)N)NC(=O)CNC(=O)[C@H](Cc1cnc[nH]1)NC=O)C(=O)NCC(=O)N[C@@H](CCCN=C(N)N)C(=O)N[C@@H](CC(C)C)C(=O)N[C@@H](CCCCN)C(=O)N[C@@H](CCCCN)C(N)=O` (For-HGRGDLGRLKK-NH2), the Kd (protein: Integrin alpha V beta 6, PDB entry 4um9) is 0.0085 µM (active).

As to `CC(C)C[C@H](NC(=O)[C@@H](NC(=O)[C@H](CCCC[N+](C)(C)C)NC(=O)[C@H](CCCNC(N)N)NC(=O)[C@H](Cc1cnc[nH]1)NC(=O)[C@@H](N)CCCNC(N)N)C(C)C)C(=O)N[C@H](C=O)CCCNC(N)N` (H-[Orn(CH(NH2)2)]H[Orn(CH(NH2)2)][Lys(Me3)]VL[Orn(CH(NH2)2)]-aldehyde), the Kd (protein: Polycomb protein EED residues 77-441, PDB entry 3ij1) is 20 µM (active).

In the case of `CC(C)C[C@H](NC(=O)[C@@H](NC(=O)[C@@H](CCCC[N+](C)(C)C)NC(=O)[C@H](CCCNC(N)N)NC(=O)[C@H](Cc1cnc[nH]1)NC(=O)[C@@H](N)CCCNC(N)N)C(C)C)C(=O)N[C@@H](CCCNC(N)N)C(=O)O`, the Kd (protein: JMJD2A-tudor, PDB entry 2qqs) is 0.4 µM (active).

As for `CC(C)C[C@H](NC(=O)[C@@H](NC(=O)[C@H](CCCC[N+](C)(C)C)NC(=O)[C@H](CCCNC(N)N)NC(=O)[C@@H](N)Cc1cnc[nH]1)C(C)C)C(=O)N[C@@H](CCCNC(N)N)C(=O)O` (H-H[Orn(CH(NH2)2)][Lys(Me3)]VL[Orn(CH(NH2)2)]-OH), where the note is “protein: Polycomb protein EED, PDB entry 3jpx”, the dissociation constant (Kd) was 235 µM (active).

As to `CN(C)c1ccc(C(c2ccc(O)cc2)c2ccc(N(C)C)cc2)cc1`, for the setting “protein: Immunoglobulin lambda variable domain L5(L89S), PDB entry 4k3h”, the dissociation constant Kd was 0.14 µM (active).

For `CN(C)c1ccc(C(c2ccc(N(C)C)cc2)c2ccc(N(C)C)cc2)cc1`, the Kd (protein: Putative regulatory protein, PDB entry 3vw1) was 21.2 µM (active).

As to `Nc1ccc2[nH]c(=O)c3ccccc3c2c1`, the Kd (protein: Putative ADP-ribosyltransferase Certhrax, PDB entry 4fk7) is 5.8 µM (active).

Regarding `Nc1ncnc2c1ncn2[C@@H]1O[C@H](CO[P+](O)(O)O)[C@@H](O)[C@H]1O[C@H]1O[C@H](CO[P+](O)(O)O)[C@@H](O)[C@H]1O`, the dissociation constant Kd (protein: E3 ubiquitin-protein ligase RNF146 RNF146(RING-WWE), PDB entry 4qpl) is 0.039 µM (active).

Regarding `Nc1ncnc2c1ncn2[C@@H]1O[C@H](CO)[C@@H](O[P+](O)(O)OC[C@H]2O[C@@H](n3ccc(=O)[nH]c3=O)[C@H](O)[C@@H]2O)[C@H]1O`, the Kd (protein: Poly(A) RNA polymerase protein cid1, PDB entry 4nku) is 21.3 µM (active).

Take `Nc1ncnc2c1ncn2[C@@H]1O[C@H](CO[P+](O)(O)OS(O)(O)O)[C@@H](O)[C@H]1O`: the dissociation constant (Kd) (protein: Adenylyl-sulfate kinase 1, chloroplastic, PDB entry 4fxp) is 80.4 µM (active).

In the case of `Nc1ncnc2c1ncn2[C@@H]1O[C@H](CO[P+](O)(O)O[P+](O)(O)N[P+](O)(O)O)[C@@H](O)[C@H]1O`, the Kd was 37 µM (active) (protein: INOSITOL-PENTAKISPHOSPHATE 2-KINASE, PDB entry 4axd); 8.3 µM (active) (protein: N-acetylhexosamine 1-phosphate kinase NahK, PDB entry 4ock); 8.3 µM (active) (protein: N-acetylhexosamine 1-phosphate kinase NahK, PDB entry 4ocv); 6.8 µM (active) (protein: Osmolarity sensor protein EnvZ, Histidine kinase, PDB entry 4kp4).

As for `NC(=O)C1=CN([C@H]2O[C@H](CO[P+](O)(O)O[P+](O)(O)OC[C@H]3O[C@@H](n4cnc5c(N)ncnc54)[C@H](O)[C@@H]3O)[C@@H](O)[C@H]2O)C=CC1`, the Kd (protein: Redox-sensing transcriptional repressor rex, PDB entry 3wgg) was 39.9 µM (active).

`Nc1ncnc2c1ncn2[C@@H]1O[C@H](CO[P+](O)(O)O[P+](O)(O)OC[C@H]2O[C@H](O)[C@H](O)[C@@H]2O)[C@@H](O)[C@H]1O`: the Kd was 192 µM (active) (protein: Poly [ADP-ribose] polymerase 14 MACRO DOMAIN 1, PDB entry 3q6z); 6.4 µM (active) (protein: Poly [ADP-ribose] polymerase 14 MACRO DOMAIN 1 and 2, PDB entry 3vfq); 6 µM (active) (protein: Poly [ADP-ribose] polymerase 14 MACRO DOMAIN 2, PDB entry 3q71); 1.9 µM (active) (protein: Poly [ADP-ribose] polymerase 14 MACRO DOMAIN 3, PDB entry 4abk).

Regarding `Nc1ncnc2c1ncn2[C@@H]1O[C@H](CO[P+](O)(O)O[P+](O)(O)O[P+](O)(O)O[P+](O)(O)O[P+](O)(O)OC[C@H]2O[C@@H](n3cnc4c(N)ncnc43)[C@H](O)[C@@H]2O)[C@@H](O)[C@H]1O`, the Kd (protein: Adenylate kinase, PDB entry 4w5j) was 0.057 µM (active).

For the molecule `Nc1ncnc2c1ncn2[C@@H]1O[C@H](CO[P+](O)(O)O[P+](O)(O)O[P+](O)(O)O)[C@@H](O)[C@H]1O`, the Kd runs as follows: (protein: ADENYLATE CYCLASE TYPE 10, PDB entry 4usw) 2030 µM (active); (protein: Chaperone protein DnaK (N432M,Q433G,S434G mutation), PDB entry 4jn4) 1.38 µM (active); (protein: Hsp70 CHAPERONE DnaK (N432M,Q433G,S434G mutation), PDB entry 4jne) 1.38 µM (active); (protein: Nitrogen regulatory protein P-II hmGlnK2, PDB entry 4ozn) 4 µM (active); (protein: Protein hfq, PDB entry 3qo3) 0.125 µM (active); (protein: Walker B/D-loop D645N, D651A double mutant rat TAP1-NBD, PDB entry 4k8o) 170 µM (active).

As for H-PDVSSSTA-OH, the Kd (protein: Speckle-type POZ protein, SPOPMATH, PDB entry 3ivq) is 76.1 µM (active).

Turning to H-PHGGSWGQP-OH, the Kd (protein: POM2 Fab, PDB entry 4j8r) is 0.02 µM (active).

Turning to `CC(=O)N1CCC[C@H]1C(=O)N[C@@H](Cc1c[nH]c2ccccc12)C(=O)N[C@@H](C)C(=O)N[C@H](C(=O)N[C@@H](CS)C(=O)N[C@@H](CC(=O)O)C(=O)N[C@@H](CO)C(N)=O)[C@@H](C)O`, the Kd (protein: Thiol:disulfide interchange protein DsbAC30S, PDB entry 4od7) was 8.3 µM (active).

Turning to `C[C@H](NC(=O)[C@H](Cc1c[nH]c2ccccc12)NC(=O)[C@H](CC(N)=O)NC(=O)[C@@H](N)CC(N)=O)C(=O)N[C@@H](CC(=O)O)C(=O)N[C@@H](Cc1ccccc1)C(=O)N[C@@H](CO)C(=O)N[C@@H](CO)C(=O)N[C@H](C(=O)N[C@@H](Cc1c[nH]c2ccccc12)C(=O)N1CCC[C@H]1C(=O)O)[C@@H](C)O` (H-NNWADFSSTWP-OH), the Kd (protein: Adaptor protein complex AP-2, subunit beta-1, PDB entry 3hs9) was 0.49 µM (active).

Broadly, the Kd is the equilibrium constant for the complex coming apart.
